aDG glyco up: alpha-DG glycosylation activation; Pro5-aDG cells, alpha-DG glycosylation AlphaScreen (IIH6); 0% Pro5, 100% B10-LARGE cell signal; activation, % at 10 µM; hit rate 0.22% among 360,000; AID 624168;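 active = activation of at least 8% versus controls, or a plate z-score of at least 8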;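 note: Pro5 are CHO cells carrying HIG-tagged alpha-DG that lacks glycosylation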
PHOSPHO1 block: inhibitors of human PHOSPHO1 phosphatase. Q8TCT1. recombinant PHOSPHO1, absorbance phosphatase assay. inhibition, % at 13.3 µM. hit rate 1.1% among 290,000; in the data active = inhibition above about 60%
Target sequence (Q8TCT1 whole entry, looked up): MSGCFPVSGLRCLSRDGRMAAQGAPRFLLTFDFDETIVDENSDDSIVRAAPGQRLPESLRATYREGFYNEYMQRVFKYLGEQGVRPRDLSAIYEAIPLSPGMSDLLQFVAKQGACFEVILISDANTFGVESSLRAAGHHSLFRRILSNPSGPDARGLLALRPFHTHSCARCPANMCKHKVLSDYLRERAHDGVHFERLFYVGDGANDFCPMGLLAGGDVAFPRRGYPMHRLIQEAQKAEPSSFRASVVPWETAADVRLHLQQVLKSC
ALR inh: blocks human ALR sulfhydryl oxidase activity. P55789. purified ALR, DTT oxidation, H2O2 HRP-luminol luminescence. inhibition, % (no concentration beside the values). hit rate 3.8% among 290,000;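 active = mean replicate inhibition above about 79%, with every replicate also reaching it, limit read from the data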
Target sequence (P55789 whole entry, looked up): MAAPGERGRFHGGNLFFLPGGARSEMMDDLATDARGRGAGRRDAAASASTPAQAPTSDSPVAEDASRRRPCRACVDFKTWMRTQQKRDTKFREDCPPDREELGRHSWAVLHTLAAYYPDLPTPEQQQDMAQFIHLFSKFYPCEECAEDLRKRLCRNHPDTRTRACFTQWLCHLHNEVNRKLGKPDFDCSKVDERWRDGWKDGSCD
A3A deaminase: inhibitors of human APOBEC3A DNA deaminase. hit rate 0.41% among 330,000. AID 493011. P31941. recombinant A3A, FAM/TAMRA ssDNA deamination fluorescence. inhibition, % at 20 µM;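 active = at least 40% inhibition at 20 µM here, with at most 30% in a related deaminase screen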
Target sequence (P31941 whole entry, looked up): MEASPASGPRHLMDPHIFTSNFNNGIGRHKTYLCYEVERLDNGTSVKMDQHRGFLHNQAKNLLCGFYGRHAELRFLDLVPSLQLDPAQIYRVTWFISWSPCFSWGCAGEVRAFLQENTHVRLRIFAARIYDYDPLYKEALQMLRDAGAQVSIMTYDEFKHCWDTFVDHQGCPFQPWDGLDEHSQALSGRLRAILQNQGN
rCAG binder-1: molecules binding r(CAG) RNA repeats; r(CAG) RNA repeat, TO-PRO-1 dye displacement fluorescence; inhibition, % at 3 µM; hit rate 1.3% among 370,000;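 active = inhibition above the plate cutoff, the mean of all test compounds on that plate plus 3 SD, cut at about 35% in these data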;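 note: higher means more dye released from RNA so lower well fluorescence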
A3G deaminase: blocks human APOBEC3G single-stranded DNA deamination. Q9HC16. recombinant A3G, ssDNA deamination FAM/TAMRA fluorescence. inhibition, % at 20 µM. hit rate 0.28% among 330,000;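 active = inhibition of at least 40% at 20 µM, with no more than 30% in the related APOBEC3A deaminase screen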
rCAG bind conf: r(CAG) RNA repeat binding, confirmation | hit rate 70% among 4,300 | shares compounds with rCAG binder-1 | TO-PRO-1 dye displacement fluorescence | inhibition, % at 3 µM;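 active = inhibition above a per-plate cutoff, the mean inhibition of sample wells plus 3 SD, cut at about 35% in these data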;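 note: loss of TO-PRO-1 fluorescence as compound displaces dye from 1x1 AA loop RNA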
dCAG dye counter: disrupts DNA CAG TO-PRO-1 complex, flagging rCAG hits. shares compounds with rCAG binder-1. d(CAG) DNA oligo TO-PRO-1 dye displacement, fluorescence. inhibition, % at 3 µM. hit rate 94% among 4,300;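 active = inhibition above its plate's cutoff, the mean test-well inhibition plus 3 SD, cut at about 4.8% in these data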;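 note: hits displace the dye from DNA and so lower well fluorescence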
DNA CAG DR: disrupts DNA CAG TO-PRO-1 complex in dose response | hit rate 20% among 250 | shares compounds with rCAG binder-1 | AID 686960 | DNA CAG/GTC duplex TO-PRO-1 dye displacement fluorescence | IC50, µM; in the data active = IC50 below about 10 µM
dCAG DNA bind: counter-screen for rCAG binders: DNA CAG TO-PRO-1 complex inhibitors, late stage; hit rate 80% among 30; shares compounds with rCAG binder-1; d(CAG) DNA duplex TO-PRO-1 dye displacement, fluorescence; AID 720649; IC50, µM
rCAG binder-2: molecules binding r(CAG) RNA repeats, late stage dose response; shares compounds with rCAG binder-1; r(CAG) RNA TO-PRO-1 dye displacement, fluorescence; IC50, µM; hit rate 100% among 30; AID 720651
Each line names hits and unclear results; the compound was inactive in the other large screens (follow-up assays come after a bar, where shown); ! = a repeat was not active. An excerpt weighted towards active compounds, which were near 5.4% of everything screened. Unless noted, the rule behind the calls is not given here.

COc1cc(-c2c(C#N)c(N)nc3c2CCCC3)ccc1O	none
CN(c1ccc(OCC(=O)Nc2cc(Cl)ccc2C(=O)O)cc1)S(=O)(=O)c1ccc(F)cc1	rCAG binder-1 77.2 (no result: PHOSPHO1 block) | rCAG bind conf 74.0 | dCAG dye counter 34.0 | DNA CAG DR 6.17 | dCAG DNA bind 2.52 | rCAG binder-2 1.21
Cc1ccc2c(c1)-c1c(cnn1CC(=O)NCCc1ccc(O)cc1)CO2	none (no result: aDG glyco up, PHOSPHO1 block, ALR inh, A3A deaminase, A3G deaminase)
CCN(CC)C(=O)C(=O)c1cccn1-c1c(Cl)cccc1C#N	rCAG binder-1 36 | rCAG bind conf inactive | dCAG dye counter inactive
COC(=O)c1ccc(N2NC(=O)/C(=C/c3cc(OC)c(OC)c(OC)c3)C2=O)cc1	rCAG binder-1 65.5 (no result: ALR inh) | rCAG bind conf 61.1 | dCAG dye counter 20.1
COc1cc(O)c(C(CCN2CCCC2)c2ccc(N(C)C)cc2)c(OC)c1 (configuration not stated)	none (no result: ALR inh)
CCOC(=O)C1=C(C)N(C[C@@H]2CC[C@@H](Cc3ccc(-c4ccccc4)cc3)O2)C(=O)NC1c1ccc(SCc2ccco2)c([N+](=O)[O-])c1 (some centres not stated)	rCAG binder-1 49 (no result: PHOSPHO1 block, ALR inh) | rCAG bind conf 36 | dCAG dye counter 19
C[C@@H]1[C@H](O)[C@@H](C)/C=C/C=C/C=C/C=C/C=C/C=C/C=C/[C@H](OC2O[C@H](C)[C@@H](O)[C@H](N)[C@@H]2O)C[C@@H]2O[C@](O)(C[C@@H](O)C[C@@H](O)[C@H](O)CC[C@@H](O)C[C@@H](O)CC(=O)O[C@H]1C)C[C@H](O)[C@H]2C(=O)O (some centres not stated)	rCAG binder-1 41 (no result: aDG glyco up, PHOSPHO1 block, ALR inh, A3A deaminase, A3G deaminase) | rCAG bind conf 44 | dCAG dye counter 14 | DNA CAG DR inactive
NC(=O)c1ncn([C@@H]2O[C@H](C(=O)N[C@H](Cc3c[nH]c4ccccc34)C(=O)N3CCN(C(=O)N4CCOCC4)CC3)[C@@H](O)[C@H]2O)n1	none (no result: aDG glyco up, PHOSPHO1 block, ALR inh, A3A deaminase, A3G deaminase)
O=C(O)COc1ccc(/C=C2/SC(=S)N(Cc3ccccc3)C2=O)cc1	rCAG binder-1 75.8 (no result: ALR inh) | rCAG bind conf 84.8 | dCAG dye counter 51.6
CSc1ncc(Cl)c(C(=O)Nc2nnc(SC/C=C/c3ccccc3)s2)n1	rCAG binder-1 66 | rCAG bind conf 67 | dCAG dye counter 20
O=C(NNC(=O)C1CC1)c1cc(Br)c(Br)s1	rCAG binder-1 35.5 (no result: PHOSPHO1 block) | rCAG bind conf 37.0 | dCAG dye counter 12.7
C[C@H](CCC(=O)O)[C@H]1CC[C@H]2[C@@H]3CC[C@@H]4C[C@H](O)CC[C@]4(C)[C@H]3C[C@H](O)[C@]12C	rCAG binder-1 37! (no result: PHOSPHO1 block) | rCAG bind conf 40 | dCAG dye counter 6.7
Cc1ccc(/C(O)=C/C(=O)C(=O)NNC(=O)C(O)(c2ccccc2)c2ccccc2)cc1	rCAG binder-1 45.7 | rCAG bind conf inactive | dCAG dye counter 12.5
CCn1c(SCC(=O)Nc2ccc3c(c2)c2ccccc2n3CC)nnc1-c1ccco1	rCAG binder-1 35.2 | rCAG bind conf inactive | dCAG dye counter 12.9
C=C1CCC2C(C)(C(=O)O)CCCC2(C)C1CCC(CO)CCO (configuration not stated)	none (no result: PHOSPHO1 block, ALR inh, A3A deaminase, A3G deaminase)
CC[n+]1ccccc1/C=C/c1ccc(N(C)C)cc1	none (no result: ALR inh, A3A deaminase, A3G deaminase)
CC(C)S(=O)(=O)C1=NSC2=NC(=O)/C(=C\c3ccc(-c4cccc(C(=O)O)c4)o3)C(=N)N21	rCAG binder-1 72 (no result: ALR inh, A3A deaminase, A3G deaminase) | rCAG bind conf 74 | dCAG dye counter 29 | DNA CAG DR inactive | dCAG DNA bind 1.3 | rCAG binder-2 0.33
O=C(/C=C/c1ccco1)NC(=S)Nc1nc(-c2ccc3ccccc3c2)cs1	rCAG binder-1 40.1 | rCAG bind conf inactive | dCAG dye counter 13.8
NC(C(=O)O)C1ON=C(Cl)C1O (configuration not stated)	rCAG binder-1 41 (no result: PHOSPHO1 block, ALR inh, A3A deaminase, A3G deaminase) | rCAG bind conf inactive | dCAG dye counter inactive
CCCS(=O)(=O)NC(=O)C1(C)CCN(C(=O)c2cncc(Br)c2)C1 (configuration not stated)	none (no result: PHOSPHO1 block, ALR inh, A3A deaminase, A3G deaminase)
CCC(C(=O)Nc1ccc(C(=O)Nc2ccccc2C(=O)O)cc1)c1ccccc1 (configuration not stated)	ALR inh 79.4, rCAG binder-1 74.6 | rCAG bind conf 67.3 | dCAG dye counter 27.1
COCCCn1c(C)csc1=Nc1cccnc1	none
CCOC(=O)C1=C(O)/C(=C/c2ccc(OCC(=O)O)c(OCC)c2)SC1=Nc1ccc(OC)cc1	rCAG binder-1 56 | rCAG bind conf 64 | dCAG dye counter 22
COc1ccc(CN(C)S(=O)(=O)c2nnc(NC(=O)c3cccc(F)c3)s2)cc1OC	rCAG binder-1 57 | rCAG bind conf 60 | dCAG dye counter 24
NC(=O)c1ncn([C@@H]2O[C@H](CNS(=O)(=O)c3cc4ccccc4s3)[C@@H](O)[C@H]2O)n1	none (no result: PHOSPHO1 block, ALR inh, A3A deaminase, A3G deaminase)
CC1CCN(C(=O)c2ccc3c(Cl)c4c(nc3c2)CCCC4)CC1	none
CCOc1cc(/C=N/NC(=O)C(=O)N/N=C/c2ccc(O)c(OCC)c2)ccc1O	none
CC[C@H](NC(=O)[C@H]1O[C@@H](n2cnc3c(=O)[nH]c(N)nc32)[C@H](O)[C@@H]1O)c1ccccc1	none (no result: aDG glyco up, PHOSPHO1 block, ALR inh, A3A deaminase, A3G deaminase)
COc1ccc(C(C(=O)N(C)C2CCCC2)N(Cc2ccc(F)cc2)C(=O)c2sccc2Cl)cc1OC (configuration not stated)	none (no result: aDG glyco up, PHOSPHO1 block, ALR inh, A3A deaminase, A3G deaminase)
COc1ccc(/C=N/Nc2cc(C)nc(N3CCOCC3)n2)c(OC)c1	none
CCOC(=O)[C@]12CCCC=C1N(Cc1ccc(OC)cc1)C(=O)[C@@H]2CC(=O)NCCC(C)C	none (no result: aDG glyco up, PHOSPHO1 block, ALR inh, A3A deaminase, A3G deaminase)
CC(=O)Nc1ccc(-c2ccnc3c2CC(C)(C(=O)Nc2cccc(C(F)(F)F)c2)O3)cc1 (configuration not stated)	none (no result: PHOSPHO1 block, ALR inh, A3A deaminase, A3G deaminase)
CCC(=O)Nc1ccc(C(=O)CSc2nnc(-c3cccnc3)o2)cc1	none
COc1cc(CCc2ccccc2)c(C(=O)O)c(O)c1CC=C(C)C	rCAG binder-1 79.3 (no result: PHOSPHO1 block, ALR inh, A3A deaminase, A3G deaminase) | rCAG bind conf 77.0 | dCAG dye counter 40.9
OC[C@@H]1CN(Cc2ccc(-c3ccccc3)cc2)C[C@H](n2cnc3c(N4CCOCC4)ncnc32)O1	none (no result: PHOSPHO1 block, ALR inh, A3A deaminase, A3G deaminase)
COC(=O)C[C@@H]1CC[C@H]2[C@@H](COc3ccc(NC(=O)c4ccc(C(F)(F)F)cc4)cc3C(=O)N2C)O1	none (no result: aDG glyco up, PHOSPHO1 block, ALR inh, A3A deaminase, A3G deaminase)
N#C/C(=C\c1c[nH]c2ccccc12)C(=O)NC1CC1	rCAG binder-1 54 | rCAG bind conf inactive | dCAG dye counter inactive
COc1ccc2nc(SCc3cnc(C)nc3N)[nH]c2c1	none
Cc1ccc(S(=O)(=O)N2CCCN(C)CC2)cc1	none
Oc1csc(Cc2nc(-c3ccc(-c4ccccc4)cc3)cs2)n1	none
